Test results: ChEMBL document CHEMBL1961873, “Compounds: GSK PKIS; Assays: Nanosyn kinase panel” (2012)
“And” between values parts separate entries of the source, which are not always exact repeats. Equal entries are not always repeated.

Key:
[1] = target: Ribosomal protein S6 kinase alpha-6 (Homo sapiens) (UniProt Q9UK32); details: at 1 µM;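 also: each value is a mean inhibition of RSK4 from a GSK PKIS panel screen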
[2] = target: T1, Serine/threonine-protein kinase Sgk1 (Homo sapiens) (UniProt O00141); details: at 0.1 µM
T1 sequence (whole entry): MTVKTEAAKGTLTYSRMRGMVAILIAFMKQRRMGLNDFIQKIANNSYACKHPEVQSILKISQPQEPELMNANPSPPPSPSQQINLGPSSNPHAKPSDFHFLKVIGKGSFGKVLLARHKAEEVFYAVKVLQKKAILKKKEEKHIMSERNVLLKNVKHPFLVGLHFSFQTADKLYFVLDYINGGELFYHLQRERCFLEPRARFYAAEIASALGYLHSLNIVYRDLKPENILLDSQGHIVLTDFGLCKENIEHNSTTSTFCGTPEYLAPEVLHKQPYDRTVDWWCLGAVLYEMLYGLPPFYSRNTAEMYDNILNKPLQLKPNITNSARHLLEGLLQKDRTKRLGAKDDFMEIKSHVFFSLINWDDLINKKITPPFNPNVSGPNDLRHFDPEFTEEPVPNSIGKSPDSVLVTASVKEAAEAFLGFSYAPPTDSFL

[3] = target: T1, Serine/threonine-protein kinase Sgk1 (Homo sapiens); details: at 1 µM
[4] = target: T2, Serine/threonine-protein kinase Sgk2 (Homo sapiens) (UniProt Q9HBY8); details: at 0.1 µM
T2 sequence (whole entry): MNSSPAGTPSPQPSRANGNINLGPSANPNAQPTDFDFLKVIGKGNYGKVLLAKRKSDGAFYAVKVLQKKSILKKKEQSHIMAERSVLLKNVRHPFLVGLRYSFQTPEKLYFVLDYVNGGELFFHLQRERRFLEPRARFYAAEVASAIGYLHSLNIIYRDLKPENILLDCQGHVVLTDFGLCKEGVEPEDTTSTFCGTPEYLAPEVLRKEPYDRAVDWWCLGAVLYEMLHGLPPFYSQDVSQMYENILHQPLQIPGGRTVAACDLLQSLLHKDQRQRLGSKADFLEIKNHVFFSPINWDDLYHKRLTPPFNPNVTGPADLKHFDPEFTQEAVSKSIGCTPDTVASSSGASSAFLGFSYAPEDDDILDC

[5] = target: T2, Serine/threonine-protein kinase Sgk2 (Homo sapiens); details: at 1 µM
[6] = target: T3, Serine/threonine-protein kinase Sgk3 (Homo sapiens) (UniProt Q96BR1); details: at 0.1 µM
T3 sequence (whole entry): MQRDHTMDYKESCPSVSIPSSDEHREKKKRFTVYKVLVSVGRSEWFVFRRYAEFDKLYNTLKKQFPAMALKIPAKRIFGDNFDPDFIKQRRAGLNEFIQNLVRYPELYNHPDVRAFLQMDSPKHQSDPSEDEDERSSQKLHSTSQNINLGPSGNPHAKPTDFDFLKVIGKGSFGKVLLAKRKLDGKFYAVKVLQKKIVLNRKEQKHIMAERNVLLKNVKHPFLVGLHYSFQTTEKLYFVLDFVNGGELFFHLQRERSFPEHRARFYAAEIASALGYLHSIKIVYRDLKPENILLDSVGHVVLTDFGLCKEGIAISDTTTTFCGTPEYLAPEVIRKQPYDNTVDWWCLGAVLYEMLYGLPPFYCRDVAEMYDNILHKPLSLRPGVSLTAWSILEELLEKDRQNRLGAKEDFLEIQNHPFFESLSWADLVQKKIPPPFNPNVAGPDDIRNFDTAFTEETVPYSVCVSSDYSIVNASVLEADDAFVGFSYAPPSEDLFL

[7] = target: T3, Serine/threonine-protein kinase Sgk3 (Homo sapiens); details: at 1 µM
[8] = target: 5'-AMP-activated protein kinase catalytic subunit alpha-1 (Homo sapiens) (UniProt Q13131); details: at 0.1 µM
5'-AMP-activated protein kinase catalytic subunit alpha-1 (Homo sapiens), sequence (Q13131 whole entry, looked up): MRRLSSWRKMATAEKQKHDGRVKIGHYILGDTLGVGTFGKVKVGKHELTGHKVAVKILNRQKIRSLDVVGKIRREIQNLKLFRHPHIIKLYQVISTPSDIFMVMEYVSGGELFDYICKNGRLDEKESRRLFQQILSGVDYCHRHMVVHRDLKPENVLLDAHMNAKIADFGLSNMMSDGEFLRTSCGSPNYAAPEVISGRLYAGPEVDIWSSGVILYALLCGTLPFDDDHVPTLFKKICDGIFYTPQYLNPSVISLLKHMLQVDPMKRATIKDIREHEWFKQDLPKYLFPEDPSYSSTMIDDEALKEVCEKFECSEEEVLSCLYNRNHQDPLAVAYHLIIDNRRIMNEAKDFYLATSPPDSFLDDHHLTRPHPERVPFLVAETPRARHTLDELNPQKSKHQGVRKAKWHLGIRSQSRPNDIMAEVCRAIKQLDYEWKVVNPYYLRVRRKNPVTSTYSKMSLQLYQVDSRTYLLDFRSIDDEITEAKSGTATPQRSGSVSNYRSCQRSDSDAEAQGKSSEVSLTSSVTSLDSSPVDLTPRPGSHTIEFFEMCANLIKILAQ

[9] = target: 5'-AMP-activated protein kinase catalytic subunit alpha-1 (Homo sapiens) (UniProt Q13131); details: at 1 µM
[10] = target: 5'-AMP-activated protein kinase catalytic subunit alpha-2 (Homo sapiens) (UniProt P54646); details: at 0.1 µM;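 also: mean inhibition measured on the AMPK complex of alpha2, beta1 and gamma1 subunits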
5'-AMP-activated protein kinase catalytic subunit alpha-2 (Homo sapiens), sequence (P54646 whole entry, looked up): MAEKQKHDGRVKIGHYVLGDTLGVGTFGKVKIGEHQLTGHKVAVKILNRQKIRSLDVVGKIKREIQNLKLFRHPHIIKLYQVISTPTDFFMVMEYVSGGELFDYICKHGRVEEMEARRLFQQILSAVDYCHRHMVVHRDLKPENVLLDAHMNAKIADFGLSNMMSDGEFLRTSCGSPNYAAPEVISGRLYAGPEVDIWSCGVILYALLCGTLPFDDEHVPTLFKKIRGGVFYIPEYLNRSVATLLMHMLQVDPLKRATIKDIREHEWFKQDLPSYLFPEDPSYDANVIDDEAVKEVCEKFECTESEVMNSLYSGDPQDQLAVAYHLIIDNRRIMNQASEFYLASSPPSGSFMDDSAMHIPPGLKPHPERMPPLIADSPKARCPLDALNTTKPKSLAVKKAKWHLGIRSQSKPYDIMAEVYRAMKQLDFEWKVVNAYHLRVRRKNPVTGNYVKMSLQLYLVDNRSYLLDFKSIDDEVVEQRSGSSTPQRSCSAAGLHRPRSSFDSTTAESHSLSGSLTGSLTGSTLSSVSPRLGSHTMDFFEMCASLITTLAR

Ribosomal protein S6 kinase alpha-6 (Homo sapiens), sequence (Q9UK32 whole entry): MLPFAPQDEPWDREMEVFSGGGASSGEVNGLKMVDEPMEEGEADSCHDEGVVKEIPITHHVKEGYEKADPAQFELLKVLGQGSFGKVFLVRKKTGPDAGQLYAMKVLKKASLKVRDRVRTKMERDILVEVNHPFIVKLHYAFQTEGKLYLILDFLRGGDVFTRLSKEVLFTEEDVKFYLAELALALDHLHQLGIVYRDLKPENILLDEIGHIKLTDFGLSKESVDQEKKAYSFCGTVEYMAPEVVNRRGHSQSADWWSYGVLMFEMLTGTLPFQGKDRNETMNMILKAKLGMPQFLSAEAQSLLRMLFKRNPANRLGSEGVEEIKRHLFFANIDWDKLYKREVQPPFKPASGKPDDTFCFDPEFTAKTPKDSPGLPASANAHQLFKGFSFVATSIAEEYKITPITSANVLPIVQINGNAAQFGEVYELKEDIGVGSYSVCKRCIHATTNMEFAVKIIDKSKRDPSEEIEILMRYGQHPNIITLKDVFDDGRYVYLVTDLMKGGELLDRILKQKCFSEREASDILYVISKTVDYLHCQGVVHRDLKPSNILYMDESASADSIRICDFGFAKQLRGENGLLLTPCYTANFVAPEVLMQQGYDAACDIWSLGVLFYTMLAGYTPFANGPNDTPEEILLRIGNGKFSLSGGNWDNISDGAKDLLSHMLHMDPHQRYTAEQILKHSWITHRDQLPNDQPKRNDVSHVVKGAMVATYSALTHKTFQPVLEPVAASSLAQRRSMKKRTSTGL

| Compound | inhibition [1] | inhibition [2] | inhibition [3] | inhibition [4] | inhibition [5] | inhibition [6] | inhibition [7] | inhibition [8] | inhibition [9] | inhibition [10] |
| --- | --- | --- | --- | --- | --- | --- | --- | --- | --- | --- |
| NS(=O)(=O)c1ccc(N/N=C2\C(=O)Nc3ccc(C(=O)NCc4ccncc4)cc32)cc1 | 11.3% | 3.41% | 12.9% | 0.65% | 8.08% | 4.07% | 8.33% | 41.7% | 75.5% | 5.3% |
| COc1cc(N2CCN(C(C)C)CC2)ccc1Nc1nc(Nc2cccc(F)c2C(=O)O)c2cc[nH]c2n1 | 13% | 0.41% | 5.92% | 0.2% | 3.35% | 3.6% | 4.41% | 3.98% | 5.67% | 0.48% |
| CN(C)CCNC(=O)Nc1ccc(N(C)c2ccnc(Nc3ccc(CS(C)(=O)=O)cc3)n2)cc1 | 3.59% | 3.14% | 3.11% | 0.71% | -2.21% | 3.61% | 0.64% | 2.62% | 5.07% | 2.24% |
| N#Cc1ccc2c(-c3ccnc(NC4CC4)n3)c(-c3ccc(F)cc3)nn2c1 | 1.24% | 1.64% | 1.98% | -0.02% | -1.14% | 2.02% | 1.13% | 0.78% | 0.77% | 0.36% |
| OCCCNc1nccc(-c2c(-c3ccc(F)cc3)nn3cc(C(F)(F)F)ccc23)n1 | 2.38% | 2.5% | 1.43% | 1.44% | 5.76% | 1.97% | 2.06% | 2.58% | 1.3% | -0.71% |
| COc1c(C(N)=O)cc(-c2ccc(Cl)cc2)cc1-c1ccc(S(N)(=O)=O)cc1 | 3.2% | 0.41% | 2.71% | 5.14% | 5% | 1.37% | 3% | 1.83% | 4.47% | 7.86% |
| Nc1nccc(-c2c(-c3ccc(F)cc3)ncn2C2CCNCC2)n1 | 4.21% and 1.38% | 0.06% and 1.23% | 2.06% and 1.69% | -3% and 1.37% | 0.49% and 1.29% | -1.13% and 1.78% | -2.95% and -0.32% | -1.82% and 0.38% | 0.26% and 0.1% | -1.29% and 1.97% |
| NC(=O)c1ccc2c(-c3ccnc(NCCCO)n3)c(-c3ccc(F)cc3)nn2c1 | 2.84% | 2.62% | 2.32% | 4.31% | 1.91% | 2.16% | 1.28% | 2.28% | 7.4% | 3.45% |
| CS(=O)(=O)CCNCc1ccc(-c2ccc3ncnc(Nc4ccc(OCc5ccccc5)cc4)c3c2)o1 | 1.11% | 5.01% | 2.28% | 2.02% | 1.93% | 3.54% | 1.87% | 2.94% | 3.44% | 2.07% |
| O=C(O[C@H]1CN[C@H](C#Cc2cc3ncnc(Nc4ccc5c(cnn5Cc5ccccc5)c4)c3s2)C1)N1CCOCC1 | -1.11% | -0.09% | -1.15% | -1.55% | 4.74% | -2.07% | 0.07% | 1.24% | 3.86% | 2.29% |
| COC(=O)Nc1nc2ccc(Oc3ccc(NC(=O)Nc4cc(C(F)(F)F)ccc4F)cc3)cc2s1 | 1.65% | 0.33% | 0.95% | -4.85% | 0.53% | 1.37% | 1.57% | -0.71% | 0.03% | 0.72% |
| COC(=O)Nc1nc2cc(Oc3ccc(NC(=O)Nc4ccccc4)cc3)ccc2[nH]1 | 0.36% | 2.77% | 5.31% | 0.16% | 3.69% | 3.38% | 5.17% | 2.62% | 2.79% | 0.01% |
| Cn1c(-c2nonc2N)nc2cnccc21 | 5.91% | 3.35% | 6.24% | 5.57% | 10.7% | 2.77% | 13.6% | 3.36% | 3.2% | 0.94% |
| CC1(C)CC(n2cnc(-c3ccc(F)cc3)c2-c2ccnc(N)n2)CC(C)(C)N1 | 0.95% | 1.68% | 5.28% | -3.17% | -3.03% | 1.34% | 1.32% | 0.3% | 1.1% | 3.69% |
| c1ccc(-c2n[nH]cc2-c2ccnc(-c3ccc(OCCn4ccnc4)cc3)c2)nc1 | 1.74% | 0.97% | 2.43% | 0.56% | 0.22% | 0.55% | 2.01% | 0.79% | 3.29% | 2.92% |
| COc1cccc(Nc2nccc(-c3cnn4ncccc34)n2)c1 | 4.34% | 1.84% | 9.81% | 7.46% | 6.98% | -0.45% | 2.03% | 2.19% | 10.9% | -3.44% |

| Compound | inhibition [1] | inhibition [2] | inhibition [3] | inhibition [4] | inhibition [5] | inhibition [6] | inhibition [7] | inhibition [8] | inhibition [9] | inhibition [10] |
| --- | --- | --- | --- | --- | --- | --- | --- | --- | --- | --- |
| COc1ccc2ncn(-c3cc(O[C@H](C)c4ccccc4C(F)(F)F)c(C(N)=O)s3)c2c1 | 9.8% | 0.33% | 0.95% | -1.23% | 0.53% | -0.12% | 0.72% | -0.57% | 3.14% | 0.8% |
| c1cnn2ncc(-c3ccnc(NCCCN4CCOCC4)n3)c2c1 | 0.49% | 1.8% | 3.79% | 0.34% | 5.05% | 5.66% | 8.34% | 2.28% | 2.5% | 3.24% |
| CN1CCN(Cc2ccc(-c3cc4ncnc(Nc5ccc(OCc6cccc(F)c6)c(Cl)c5)c4s3)o2)CC1 | 2.87% and 4.99% | 2.87% and 4.63% | 3.57% and 7.64% | 1.23% and 4.49% | 1.46% and 3.55% | 1.48% and 4.43% | 2.48% and 5.69% | 2.4% and 5.32% | 3% and 5.69% | 3.72% and 4.13% |
| Cc1ccc(-c2cc3c(NC(=O)C4CC4)ncnc3o2)cc1 | 2.4% | 2.2% | 3% | 5.33% | 8.63% | 3.61% | 4.02% | 3.13% | 5.1% | 2.34% |
| NS(=O)(=O)c1cccc(N/C=C2\C(=O)Nc3ccccc32)c1 | 22.4% | 6.58% | 26.9% | 4.31% | 11.5% | 6% | 5.21% | 3.31% | 12% | 4.65% |
| Fc1cccc(COc2ccc(Nc3ncncc3C#Cc3ccccc3)cc2Cl)c1 | 1.91% | 3.17% | 7.69% | 5.33% | 8.63% | 5.19% | 7.34% | 3.44% | 7.14% | 1.38% |
| Nc1nonc1-c1nc2cnccc2n1C1CC1 | 39.3% and 40.7% | 2.58% and 2.55% | 12.5% and 16.1% | 8.13% and 8.47% | 50.4% and 54.2% | 20% and 22.1% | 61.8% and 65.5% | 5.9% and 3.15% | 14.3% and 11.5% | 1.84% and 3.94% |
| CCOc1ccc2c(-c3ccnc(Nc4cc(OC)cc(C(F)(F)F)c4)n3)cnn2n1 | 0.36% | -0.01% | 1.56% | 0.96% | 3.1% | 1.37% | -0.48% | 0.25% | 1.28% | 1.34% |
| Cc1cc(O)cc(C)c1/C=C/c1cncc(C(=O)OC(C)(C)C)c1 | 1.11% | 1.6% | 2.22% | 3.61% | 4.38% | 3.8% | 0.63% | 2.74% | 3.91% | 2.92% |
| FC(F)(F)CNc1nccc(-c2cnn3ncccc23)n1 | 0.2% | 1.25% | 1.46% | 0% | 0.87% | 2.93% | 4.28% | 1.91% | 2.67% | 0.68% |
| CS(=O)(=O)Nc1ccc(-c2ccc3c(NC(=O)C4CC4)n[nH]c3c2)cc1 | 3.46% | 3.96% | 2.95% | 0.2% | 4.06% | 2.22% | 0.14% | 3.58% | 6.37% | 10.3% |
| CN1CCC(n2cnc(-c3ccc(F)cc3)c2-c2ccnc(NCCO)n2)CC1 | 1.96% | 3.61% | 6.71% | 0.04% | 5.93% | 5.14% | 3.95% | 2.98% | 6.22% | 1.25% |
| CC1=C(C(=O)Nc2ccc3[nH]nc(C)c3c2)C(c2ccc(C(F)(F)F)cc2)CC(=O)N1 (stereo not given) | 18.9% | 2.07% | 7.21% | 0.38% | 5.99% | 1.33% | 6.15% | 4.08% | 24.4% | -0.12% |
| COc1cc(Nc2ncc(-c3ccccc3)o2)cc(OC)c1 | 2.83% | 3.1% | 4.7% | 3.93% | 4.37% | 3.26% | 3% | 2.43% | 5.67% | 2.86% |
| O=C(O[C@H]1CN[C@H](C#Cc2cc3ncnc(Nc4ccc5c(ccn5Cc5cc(F)ccc5F)c4)c3s2)C1)N1CCOCC1 | 2.42% | 3.69% | 3.13% | 4.36% | 0.96% | 3.53% | 3.51% | 3.06% | 1.13% | 3.89% |
